# Source: PubChem (National Center for Advancing Translational Sciences (NCATS))
# G9a block – inhibitors of human histone lysine methyltransferase G9a; 350,000 compounds, 8.8% hits; Potency, µM (highest dose often 102 µM), inactives show top-dose activity, negative = inhibition, actives largely listed as inhibitors; G9a H3K9 monomethylation, AlphaScreen, 2 h; also: potency is read from the fitted curve at half-maximal effect; % is scaled to controls: 0 for no effect and ±100 for the full control effect; nearly all actives have a fitted effect of over 75% in size
# Target sequence (Q96KQ7 913-1193 limits assumed): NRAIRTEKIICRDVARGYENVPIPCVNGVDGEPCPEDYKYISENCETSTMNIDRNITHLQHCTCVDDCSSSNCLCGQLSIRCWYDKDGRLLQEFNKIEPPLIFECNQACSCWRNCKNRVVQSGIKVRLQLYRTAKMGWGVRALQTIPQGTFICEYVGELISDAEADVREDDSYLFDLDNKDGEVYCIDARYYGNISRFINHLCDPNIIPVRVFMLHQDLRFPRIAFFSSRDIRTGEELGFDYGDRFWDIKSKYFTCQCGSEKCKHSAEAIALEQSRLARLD
#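 AlphaScreen detection with an anti-monomethyl H3K9 antibody quantified product after a 2 h room-temperature reaction containing 500 nM biotinylated H3K9 peptide, 20 µM SAM and 20 nM enzyme, which had been preincubated 15 min with compound.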
# Six1-Eya2 inh – inhibitors of human Six1/Eya2 interaction; AlphaScreen GST-Six1/His-Eya2 binding, biochemical; hits give low values; activity change, % (test concentration not listed); 360,000 compounds, 0.56% hits; AID 651725; in the data active = activity change below about -65%; inconclusive = mostly about -30% to -63%; also: % is scaled to controls: 0 for no effect and ±100 for the full control effect
#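 Homogeneous AlphaScreen proximity assay pairing GST-Six1 with His-tagged Eya2 (added as 5X mix: 250 nM and 500 nM) in 50 mM Tris pH 8.0, 300 mM NaCl, 1 mM TCEP. Glutathione donor and nickel acceptor beads; 1 h, 37 °C, dark.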
# HP1b binding inh – HP1-beta chromodomain-methylated histone interaction inhibition; P83916; AlphaScreen HP1-beta / biotin-H3K9me3 peptide binding; Potency, µM (highest dose often 114 µM), inactives show top-dose activity change, negative = inhibition, hits mostly inhibitors; 390,000 compounds, 0.56% hits; AID 540317; also: potency is read from the fitted curve at half-maximal effect; nearly all actives have a fitted effect of over 70% in size
# Target sequence (P83916 whole entry, looked up): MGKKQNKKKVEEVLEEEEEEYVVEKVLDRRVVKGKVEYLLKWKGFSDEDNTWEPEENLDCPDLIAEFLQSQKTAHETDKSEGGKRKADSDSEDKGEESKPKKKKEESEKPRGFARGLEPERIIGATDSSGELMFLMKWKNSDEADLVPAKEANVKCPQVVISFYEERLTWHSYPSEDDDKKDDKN
#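 HP1-beta protein (50 nM final) preincubated 30 min at room temperature with biotinylated H3(1-18)K9me3 peptide (50 nM) in PBS pH 7.4, 0.01% Tween-20, then compound added for 30 min. AlphaScreen streptavidin donor/nickel chelate acceptor beads (10 ug/mL final), 30 min dark, luminescence read.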
# BAZ2B block – BAZ2B (human) inhibition | Q9UIF8 | AlphaScreen BAZ2B-H3K14Ac peptide displacement | Potency, µM (series often up to 114 µM), inactives show top-dose activity change, negative = inhibition, actives largely listed as inhibitors | 360,000 compounds, 4.4% hits | AID 504333; also: potency is read from the fitted curve at half-maximal effect; % is scaled to controls: 0 for no effect and ±100 for the full control effect; nearly all actives have a fitted effect of over 60% in size
#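 Complex of BAZ2B and biotin-H3K14Ac (50 nM apiece) forms over 30 min at RT, then faces library compounds up to 110 uM for another 30 min; AlphaScreen beads added, 20 min dark incubation, luminescence read.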
# CtBP-E1A inh – blocks the CtBP interaction with E1A; AlphaScreen GST-E1A/His-CtBP binding, 1536-well; hits give low values; activity change, % (test concentration not listed); 340,000 compounds, 0.49% hits; AID 651724; in the data active = activity change below about -65%; inconclusive = mostly about -30% to -63%; also: % is scaled to controls: 0 for no effect and ±100 for the full control effect
#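 AlphaScreen with 125 nM GST-E1A and 125 nM His-CtBP (5X stocks) in Tris pH 8.0, 300 mM NaCl, BSA, Tween 20, TCEP. Compounds preincubated 2 h at 37 deg C, then glutathione donor/nickel acceptor beads added for 1 h at 37 deg C in dark.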
# JMJD2A Tudor – blocks the human JMJD2A Tudor domain. AlphaScreen JMJD2A-Tudor / H3K4me3 peptide binding. 390,000 compounds, 4.4% hits. AID 504339. Potency, µM (series often up to 114 µM), inactives show top-dose activity change, negative = inhibition, usual class: inhibitors. O75164; also: potency is read from the fitted curve at half-maximal effect; % is scaled to controls: 0 for no effect and ±100 for the full control effect; nearly all actives have a fitted effect of over 50% in size
# An asterisk follows results filed as active; ? = inconclusive; . = not tested or not shown; [ ] = dose if it differs, or a comment. In the library only some 10% were active in any assay of this set; here they are far more common. Unless noted, calls follow the shape of the dose curve; as a rule, active = well fitted inhibition curve with a large enough effect; inconclusive = small, poorly fitted or top-dose-only effect; inactive = no such curve, though single readings can be large or run the other way.
SMILES,G9a block,Six1-Eya2 inh,HP1b binding inh,BAZ2B block,CtBP-E1A inh,JMJD2A Tudor
CC(=O)c1ccc(NC(=O)Cn2cc(S(=O)(=O)Cc3ccccc3Cl)c3ccccc32)cc1,-26%[59 µM],.,15%,-6%,.,-23%
COC(=O)c1ccc(NC(=O)CC2C(=O)N(c3cccc(C)c3)C(=O)N2C2CCCC2)cc1 (centres undefined),7.1µM*,.,37%,-18%,.,0%
CN(CC(=O)Nc1ccc(Cl)c(C(F)(F)F)c1)C(=O)c1cn2ccccc2n1,35µM*,-13,16%,?,-2,-13%
Cc1ncc(CO)c(/C=N/N=C/c2ccccc2O)c1O,14%[59 µM],4,-2%,?,-7,?
Cc1nn(-c2ccccn2)c2c1C(c1ccccn1)C1=C(CCCC1=O)N2 (centres undefined),-2%[59 µM],.,.,-6%,.,.
O=C(Nc1ccc2c(c1)OCO2)C1CC(=O)N(c2ccc3c(c2)OCCO3)C1 (centres undefined),-7%,-5,28%,?,-5,-3%[57.1 µM]
COc1cc(CN2CCN(c3ccc(C)cc3)CC2)cc([N+](=O)[O-])c1O,-15%[59 µM],-4,12%,?,-2,-33%
CC(C)C(=O)OCC(=O)Nc1ccc(N=Nc2ccccc2)cc1,45µM*,?,?,40µM*,?,35µM*
O=C1c2ccccc2C(c2nnnn2Cc2ccccc2)N1Cc1cccs1 (centres undefined),.,3,.,.,1,.
Cc1cc(C)c(OCC(=O)N(Cc2ccc(N(C)C)cc2)CC2CCCO2)c(C)c1 (centres undefined),13µM*,.,?,28µM*,.,40µM*
C/C(CC1(O)C(=O)Nc2ccccc21)=N\O (centres undefined),-3%[59 µM],11,19%,-13%,-3,-11%
CCN(CC)c1ccc(NC(=O)c2cccc(C)c2OC)c(C)c1,3.5µM*,?,?,35µM*,?,40µM*
N#CCCn1c(=O)c(-c2cccs2)nc2cnc(N3CCNCC3)nc21,-16%[12.7 µM],.,.,.,.,.
Cc1ccc(NCc2cccn2-c2nnc(N3CCC(C(=O)NCCc4ccccc4)CC3)s2)cc1,-10%[59 µM],.,-3%,-21%,.,-32%
COc1ccc(/C=C2\SC(=S)N(CCC(=O)Nc3ccc(C(=O)O)cc3)C2=O)cc1OC,-37%,-16,-29%,-22%,-18,?
NC(=O)C[C@@H]1NC(=O)[C@H](CCC(=O)O)NC(=O)c2cc([N+](=O)[O-])cc(I)c2OCC[C@@H](C(N)=O)NC1=O,28µM*,-2,6%,-35%,6,-26%
O=C(O)CSc1nnc(-c2cccc(S(=O)(=O)N3CCOCC3)c2)n1-c1ccc(F)cc1,.,-1,46%,.,.,-5%
COCCNC(=S)NNc1ccc(Cl)c(C(=O)O)c1,18µM*,4,-17%,?,1,-7%[11.4 µM]
COc1ccc(-c2sc3cc(OC)c(OC)cc3c2C#CC2(O)CCCCC2)cc1,-33%[0.501 µM],-2,20%,79µM*,-1,-26%
CCN(CC(=O)NCc1ccc(F)cc1)C(=O)CN1CCN(c2ccc(OC)cc2)CC1,7.9µM*,14,18µM*,18µM*,-4,0.89µM*
Cc1ccc2nc(SCC(=O)OCc3ccccc3)nc(=O)n2c1,-35%,-9,2%,-2%,-28,-6%
CC(C)(C)NS(=O)(=O)c1ccc2[nH]c3c(c2c1)CCCCC3,71µM*,-15,?,45µM*,-13,?
Cc1ccc(CNC(=O)c2ccc3c(c2)NC(=O)C(CS(=O)(=O)Cc2cccc(F)c2)N3)cc1 (centres undefined),6.3µM*,.,40%,-1%[57.1 µM],.,89µM*
CCN(CC)S(=O)(=O)c1ccc(/C=C/C(=O)Nc2ccc(N3CCOCC3)cc2)cc1,45µM*,-17,-18%,?,.,?
O=C(NCCOCCn1c(=O)oc2ccccc21)Nc1cccc(Cl)c1,-6%[59 µM],.,31%,-9%,.,-11%
SMILES,G9a block,Six1-Eya2 inh,HP1b binding inh,BAZ2B block,CtBP-E1A inh,JMJD2A Tudor
COC(=O)COc1ccc(C(C2C(=O)CC(C)(C)CC2=O)C2C(=O)CC(C)(C)CC2=O)cc1,32µM*,6,52%,12%,5,13%
O=C(OC1CCOC1=O)c1ccc2ncsc2c1 (centres undefined),28µM*,2,35%,3%,3,-3%
CCN1CCN(CCCN(Cc2ccco2)C(=S)Nc2cc(Cl)ccc2C)CC1,28µM*,-1,4%,-9%,-3,-8%
COc1ccc(CNC(=O)c2cc(-c3ccc(C)c(C)c3)n[nH]2)cc1,6%[59 µM],.,50%,-9%,.,10%
CCOc1ccccc1-n1nnc(-c2nc(-c3ccccc3)no2)c1N,-1%[59 µM],.,34%,-8%,.,-7%
COc1cc2c(cc1NC(=O)COC(=O)CNS(=O)(=O)c1ccc(C)cc1)oc1ccccc12,40µM*,-8,35%,8%,-2,-8%
COc1cccc(-c2nc(N3CC(C)CC(C)C3)c3ccccc3n2)c1O (centres undefined),35µM*,-22,?,?,0,?
CCOC(=O)c1ccc(NC(=O)Cn2nc3c4ccccc4n(Cc4cccc(F)c4)cc-3c2=O)cc1,7%[59 µM],.,37%,-3%,.,1%
CN(C)c1ncc2nc(-c3cn(C)c4ccccc34)c(=O)n(C[C@H]3CCCO3)c2n1,1%[0.501 µM],.,.,.,.,.
CN(C)CCCOC(=O)c1ccc(Br)cc1,45µM*,-2,43%,10%,4,8%
CCOC(=O)c1ccc2c(c1)n(CCCS(=O)(=O)[O-])c(/C=C/c1ccc(Cl)cc1)[n+]2CC,.,3,19%,0%,-3,3%
O=S(=O)(c1ccc(C2CCCCC2)cc1)N1CCOCC1,27%,9,39%,10%,10,5%
COc1ccc(O)c(-c2nc3ccccc3c(=O)n2Cc2ccccc2)c1,.,.,.,.,.,79µM*
CCn1cc(C(=O)N2CCN(c3cccc(Cl)c3)CC2)c(=O)c2cc(S(=O)(=O)N3CCCCC3)ccc21,-14%[59 µM],.,-7%,.,.,-24%
NS(=O)(=O)c1ccc(NC2=CC(=O)C(=O)c3ccccc32)cc1,.,-4,-8%,?,?,22µM*
Nc1ccc2c(c1)C(=O)c1ccccc1C2=O,?,-14,1%,-28%,-18,-26%
CC1CN(S(=O)(=O)c2cccc(-c3csc(-c4ccccc4)n3)c2)CC(C)O1 (centres undefined),18µM*,7,-5%,0%,0,-1%
CN(C)c1ccc(C(CNS(=O)(=O)c2ccc(Br)cc2)N2CCCC2)cc1 (centres undefined),18µM*,.,?,35µM*,.,45µM*
